# Assay outcomes (PubChem)
# Shown are actives, neighbours in structure and some others; about 2.4% of the full set was active somewhere.
# Pol iota inh: inhibitors of human DNA polymerase iota; hit rate 1% among 390,000; Pol iota fluorescent replication assay, 10 min; Q9UNA4; Potency, µM (series often up to 115 µM), inactives show at the top dose activity, negative = inhibition, actives largely listed as inhibitors
#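 Pol iota at 10 nM preincubated 15 min with compounds at room temperature; reaction started with fluorescent substrate, 50 nM final. Fluorescence read kinetically at 0 and 10 min; buffer-only wells as negative control.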
# WRN helicase inh: WRN helicase (human) inhibition; Q14191; WRN helicase unwinding, fluorescent forked duplex, kinetic; Potency, µM (doses to about 114 µM), for inactives: at the highest dose activity change, negative = inhibition, hits mostly inhibitors; hit rate 0.46% among 360,000; AID 651768; also: % is scaled to controls: 0 for no effect and ±100 for the full control effect; nearly all actives have a fitted effect of over 55% in size
#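 Screening of the MLSMR collection measured strand separation of a quenched forked DNA duplex (100 nM) by 20 nM WRN with 2 mM ATP, all final. Compounds were preincubated with enzyme 15 min at room temperature.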
# FEN1 inhibitor: inhibitors of human flap endonuclease 1; Potency, µM (highest dose often 114 µM), for the others: at the top dose activity change, negative = inhibition, actives largely listed as inhibitors; hit rate 0.35% among 390,000; Recombinant FEN1 flap cleavage, fluorescence, 15 min; AID 588795; also: % is scaled to controls: 0 for no effect and ±100 for the full control effect; nearly all actives have a fitted effect of over 65% in size
# Target sequence (P39748 whole entry, looked up): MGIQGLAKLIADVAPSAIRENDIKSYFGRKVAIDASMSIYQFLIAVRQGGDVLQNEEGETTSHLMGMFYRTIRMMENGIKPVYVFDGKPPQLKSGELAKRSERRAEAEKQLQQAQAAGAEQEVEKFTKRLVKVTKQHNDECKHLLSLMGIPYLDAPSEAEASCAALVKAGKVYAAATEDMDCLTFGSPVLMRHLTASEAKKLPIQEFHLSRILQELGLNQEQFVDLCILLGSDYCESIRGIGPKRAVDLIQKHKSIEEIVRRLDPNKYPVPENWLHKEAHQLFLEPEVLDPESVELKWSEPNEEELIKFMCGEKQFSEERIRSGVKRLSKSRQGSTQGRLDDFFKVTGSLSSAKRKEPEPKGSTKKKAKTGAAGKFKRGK
#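 FEN1 at 10 nM preincubated with compounds 15 min at room temperature, then flap DNA substrate added at 50 nM final. Signal read at 0 and 15 min; concentration-response fitted with four-parameter Hill equation.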
# POLH inh: blocks human DNA polymerase eta activity | recombinant Pol eta, fluorescent DNA replication assay | Q9Y253 | Potency, µM (titrated, usually from 114 µM), without a hit: top-dose activity change, negative = inhibition, hits mostly inhibitors | AID 588591 | hit rate 1.2% among 390,000; also: % is scaled to controls: 0 for no effect and ±100 for the full control effect
#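 Pol eta at 10 nM preincubated with compounds 15 min at room temperature; reaction started with fluorescent substrate (50 nM final) and read kinetically at 0 and 10 min.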
# Pol beta inh: blocks human DNA polymerase beta activity. P06746. Pol beta primer extension/strand displacement, fluorescence kinetic. Potency, µM (doses to about 114 µM), for the others: at the highest dose activity change, negative = inhibition, most hits filed as inhibitors. hit rate 1.3% among 340,000; also: % is scaled to controls: 0 for no effect and ±100 for the full control effect
#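 Enzyme-only controls used 10 nM Pol beta; buffer lacking enzyme served as negative control. Compound preincubated 15 min, then 50 nM substrate added; 0 and 10 min reads at room temperature.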
# Pol kappa inh: blocks human DNA polymerase kappa activity; hit rate 0.53% among 400,000; Q9UBT6; purified Pol kappa, fluorescent DNA synthesis assay, 10 min; Potency, µM (top dose mostly 107 µM), for inactives: at the highest dose activity, negative = inhibition, actives largely listed as inhibitors; also: % is scaled to controls: 0 for no effect and ±100 for the full control effect
#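 Pol kappa 10 nM + cpd, 15 min RT; start w/ substrate 50 nM final; fluorescence kinetic read, 0 and 10 min. Neg ctrl: buffer, no enzyme.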
# TbPGK inh: blocks T. brucei phosphoglycerate kinase. hit rate 79% among 500. Potency, µM (titrated, usually from 57.5 µM), inactives show top-dose activity change, negative = inhibition, most hits filed as inhibitors. AID 686980. TbPGK coupled GAPDH assay, Kinase-Glo luminescence. shares compounds with Pol kappa inh; also: % is scaled to controls: 0 for no effect and ±100 for the full control effect; nearly all actives have a fitted effect of over 65% in size
# Target sequence (P07378 whole entry, looked up): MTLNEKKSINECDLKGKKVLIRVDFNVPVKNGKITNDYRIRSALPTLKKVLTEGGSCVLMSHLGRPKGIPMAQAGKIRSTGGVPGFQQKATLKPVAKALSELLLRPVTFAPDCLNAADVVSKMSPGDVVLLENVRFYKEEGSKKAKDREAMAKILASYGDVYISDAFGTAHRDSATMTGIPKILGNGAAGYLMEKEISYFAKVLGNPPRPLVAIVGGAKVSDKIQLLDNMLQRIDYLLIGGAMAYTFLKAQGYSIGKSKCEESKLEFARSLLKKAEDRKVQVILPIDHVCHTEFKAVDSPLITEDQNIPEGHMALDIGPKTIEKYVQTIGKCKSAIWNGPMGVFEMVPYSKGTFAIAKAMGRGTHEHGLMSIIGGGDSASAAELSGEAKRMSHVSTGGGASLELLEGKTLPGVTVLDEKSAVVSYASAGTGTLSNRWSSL
# Pol iota confirm: Human Pol iota inhibitor confirmatory assay; Pol iota primer extension, TAMRA/BHQ fluorescence; shares compounds with Pol kappa inh; hit rate 77% among 1,500; Potency, µM, actives largely listed as inhibitors
# * hit, by the source's call; ? = inconclusive; . = not tested or not shown; ! = not confirmed by another sample; [ ] = dose if it differs, or a comment. Calls follow the shape of the dose curve; as a rule, active = well fitted curve in the direction sought with a large enough effect; inconclusive = small, poorly fitted or top-dose-only effect, or another doubt; inactive = no such curve, though single readings can be large; an effect the other way counts as inactive or inconclusive. Potency is read from the fitted curve at half-maximal effect.
SMILES,Pol iota inh,WRN helicase inh,FEN1 inhibitor,POLH inh,Pol beta inh,Pol kappa inh,TbPGK inh,others
CCCNC(=O)c1ccc2c(=O)c(O)c(-c3ccc(C)cc3)[nH]c2c1,21.2%,-5.7%,?,-0.3%,4.1%,-5.1%,.,
O=C(O)CC(c1ccccc1)n1cccc1 (stereo not drawn),7.1%,7.8%,1.3%,-0.2%,5.9%,1.7%,.,
COc1ccc(S(=O)(=O)N2CCOCC2)cc1NC(=O)c1cccc(-n2cccc2)c1,7.08µM*,?,-16.3%,2.51µM*,.,39.8µM*,.,Pol iota confirm=?
O=c1oc2ccccc2cc1-c1cn2ccccc2n1,23.9%,-7.9%,-1.6%,-10.7%,6.6%,0.4%,?,
CC1=NN2C(=N)/C(=C\c3ccc(SCc4ccccc4)o3)C(=O)N=C2S1,?,?,-6.9%,?,?,-14.4%,.,
Cc1ccc(S(=O)(=O)NCc2ccc(C(=O)NCCc3ccc(S(N)(=O)=O)cc3)cc2)cc1,31.6µM*,-3.2%[11.6 µM],-1.5%,?,?,-13.4%,.,Pol iota confirm=?
CCCCCCCCCC[n+]1cc(Br)cc(Br)c1,20.7%,.,-10.8%,.,.,-6.2%,.,
COc1ccc(/C=C2\C(=N)N3N=C(CC(=O)N4CCOCC4)SC3=NC2=O)cc1,?,10.6%,-2.5%,-6.9%,2.9%,0.3%,.,
COC(=O)c1c(NC(=O)C2CC=CCC2C(=O)O)sc(C)c1C (stereo not drawn),29.7%,-2.8%,-8.2%,-9.4%,5.1%,4.9%,.,
Brc1ccc(-c2nn3c(-c4ccncc4)nnc3s2)o1,.,.,.,.,-4.9%,.,.,
O=c1nc2cccc3c2=c(/c1=C(\O)c1ccccc1)c1ccccc1c3=O,44.8%,-11.9%[11.6 µM],?,50.1µM*,10µM*,7.1%[60.1 µM],.,Pol iota confirm=?
O=C(Cc1ccc(S(=O)(=O)N2CCOCC2)s1)Nc1ccc2c(c1)CCC2,2.0%,-6.9%,-8.9%,?,-1.9%,-10.2%,.,
NC(=O)[C@@H]1CCCNc2c(F)cc([N+](=O)[O-])cc2C(=O)N[C@@H](CCC(=O)O)C(=O)N[C@@H](CO)C(=O)N1,?,-4.4%,-6.6%,2.6%,11.3%,-20.6%,.,
CCSC[C@H](NC(=O)[C@H](C)NC(=O)[C@@H](N)Cc1ccc(O)cc1)C(=O)N[C@@H](CC(=O)O)C(=O)N[C@H](C(=O)N[C@@H](C)C(=O)N[C@H](C(=O)N[C@@H](CSCC)C(=O)N[C@H](C(=O)N[C@H](C(=O)N[C@@H](Cc1cnc[nH]1)C(=O)N[C@@H](CCCNC(=N)N)C(=O)N[C@@H](CC(C)C)C(=O)N[C@@H](C)C(=O)NCC(=O)N[C@@H](CC(C)C)C(=O)N[C@@H](CC(C)C)C(=O)N[C@@H](CO)C(=O)N[C@@H](CCCNC(=N)N)C(=O)N[C@@H](CO)C(=O)NCC(=O)NCC(=O)N[C@H](C(=O)N[C@H](C(=O)N[C@@H](CCCCN)C(=O)N[C@@H](CC(N)=O)C(=O)N[C@@H](CC(N)=O)C(=O)N[C@@H](Cc1ccccc1)C(=O)N[C@H](C(=O)N1CCC[C@H]1C(=O)N[C@H](C(=O)N[C@@H](CC(N)=O)C(=O)N[C@H](C(=O)NCC(=O)N[C@@H](CO)C(=O)N[C@@H](CCCCN)C(=O)N[C@@H](C)C(=O)N[C@@H](Cc1ccccc1)C(N)=O)C(C)C)[C@@H](C)O)C(C)C)C(C)C)C(C)C)[C@@H](C)O)C(C)C)[C@@H](C)O)[C@@H](C)O,.,.,.,.,.,18.5%[60.1 µM],.,
Cc1ccc(NC(=O)C(Cc2ccccc2)n2cccc2)cc1C (stereo not drawn),11.7%,.,?,-17.4%,10.6%,-1.2%,.,
COc1cc(/C=C2\SC(=S)N(CC(=O)O)C2=O)ccc1OC(=O)c1ccco1,218.5%,-21.6%,12.1%,1.0%,15.2%,-6.3%,.,
Cc1[nH]cnc1C(=O)N/N=C/c1c(Cl)cccc1Cl,15.7%,9.4%,-11.6%,-7.4%,4.6%,4.3%,11.6µM*,
O=C(Nc1ccccc1)Nc1ccc(C(=O)N2CCCC2)cc1,-26.8%,-12.2%,13.4%,-2.2%,23.6%,-15.6%,16.3µM*,
O=C(O)Cc1cccc(=O)c(O)c1C(=O)O,22.4µM*,?,?,3.98µM*,.,?,5.17µM*,
O=C(COC(=O)/C=C/c1ccco1)Nc1cc(S(=O)(=O)N2CCOCC2)ccc1Cl,50.1µM*,-1.6%[11.6 µM],12.5%,?,.,?,?,
COc1cc(CC2COC(c3ccc(O)c(OC)c3)C2COC(C)=O)ccc1O (stereo not drawn),10µM*,50.1µM*,56.2µM*,3.55µM*,6.31µM*,22.4µM*,8.19µM*,
COc1ccc(NC=O)c(C(=O)CCNC(C)=O)c1,.,.,.,.,.,16.9%[60.1 µM],.,
CCN(CC)c1ccc(C(=C2C=CC(=[N+](CC)CC)C=C2)c2ccc(S(=O)(=O)O)cc2S(=O)(=O)[O-])cc1,?,-5.8%[11.6 µM],?,20µM*,.,-12.7%,16.3µM*,
CCc1cc2c(cc3c(=O)n(CC(=O)NC(C)C)nc(CC)n32)s1,30.7%,.,-4.1%,-13.2%,-1.3%,16.0%,.,
CC(C)CCNC(=O)c1ccc(Cn2c(=S)[nH]c3ccccc3c2=O)cc1,?,-5.8%[11.6 µM],-15.1%,?,?,0.0%,.,Pol iota confirm=?
SMILES,Pol iota inh,WRN helicase inh,FEN1 inhibitor,POLH inh,Pol beta inh,Pol kappa inh,TbPGK inh,others
CC(N)(C(=O)O)c1cccc(CC(=O)O)c1 (stereo not drawn),.,.,.,.,.,-0.3%[19.4 µM],.,
C[C@]12CCC(=O)C=C1[C@@H]1C[C@H]1[C@H]1[C@@H]3[C@@H]4C[C@H]4[C@@]4(CCC(=O)O4)[C@@]3(C)CC[C@@H]12,.,.,.,.,.,-10.6%[60.1 µM],.,
CNc1c(Br)cc(/C=C2\C=Cc3ccccc32)cc1Br,8.6%,.,0.4%,.,.,-2.4%,.,
O=C(N/N=C/c1c[nH]c2ccc(Br)cc12)c1ccncc1,56.2µM*,?,-7.3%,?,?,-23.7%,.,Pol iota confirm=67*
COc1cccc(CNC(=O)CCc2nnc3n(C)c(=O)c4sccc4n23)c1,3.4%,.,-14.6%,.,6.6%,6.7%,.,
C(=C\c1nc2ccccc2[nH]1)/c1ccccc1,6.3%,-19.1%,-4.5%,-2.3%,4.1%,-19.9%,16.3µM*,
N#CNc1nc(O)cc(=O)[nH]1,?,-34.7%,?,?,-25.9%,79.4µM*,?,
CCN(Cc1ccc2c(c1)OCO2)C(=O)/C=C/c1cccc(Br)c1,28.1%,-3.6%,-4.3%,-19.6%,32.8%,-6.8%,.,
CCN(CC)c1ccc2nc3ccccc3[n+](CC)c2c1,?,?,?,?,?,-34.5%,32.6µM*,
COc1c(N2CCN(C(=S)NCc3ccccc3)C(C)C2)c(F)cc2c(=O)c(C(=O)O)cn(C3CC3)c12 (stereo not drawn),15.8µM*,?,?,31.6µM*,28.2µM*,?,.,Pol iota confirm=53.2*
CCOc1ccc(/C=N/NC(=O)c2cc3c(OC)cccc3[nH]2)cc1,25.1µM*,-9.2%[11.6 µM],?,?,50.1µM*,-36.6%,.,Pol iota confirm=?
COC(=O)c1c(Cl)c2n3ccccc3c(C)c(-c3ccccc3)c-2c1C(=O)OC,?,?,-1.1%,?,11.0%,-7.1%,.,
Cc1csc(NC(=O)c2cn3ccccc3n2)n1,9.1%,0.8%,-3.8%,-5.4%,?,-9.6%,18.3µM*,
Cc1ccc(NC(=O)CN2C(=O)S/C(=C/c3ccc(-c4cccc(C(=O)O)c4)o3)C2=O)cc1,25.1µM*,?,20µM*,5.62µM*,11.2µM*,31.6µM*,11.6µM*,
O=C(/C=C/Nc1ccccc1Br)c1ccccn1,1.7%,-3.6%,-0.7%,-14.7%,5.0%,-5.0%,?,
CCC(C)C(NC(=O)OC(C)(C)C)C(=O)NC1COC2CC(n3cc(F)c(=O)[nH]c3=O)OC12 (stereo not drawn),-13.8%,.,0.0%,.,.,-10.7%,.,
